Reference: article PMC12670160, “A drug-repurposing screen of FDA- and EMA-approved drugs identifies two NF-κB inhibitors active against eumycetoma” (Journal of Antimicrobial Chemotherapy, 2025)
Where a name gives a salt, the structure may show the parent alone. The whole screen tested about 5,300 compounds, of which about 130 (2.5%) showed an effect of 50% or more. The sample as a whole holds a higher share of strong results than the screen did. Peptide text beside a SMILES is read from it.

Tested on: M. mycetomatis strain mm55
Settings: primary screen, metabolic activity vs growth control; 96 h, 2 µM; inhibitor

SMILES	% viability
Cc1ccc2c(c1)c1c(n2CCc2ccc(C)nc2)CCN(C)C1.Cl.Cl [ONC0000365, latrepirdine dimebon dihydrochloride]	70.26%
C[C@H](O[C@H]1OCCN(Cc2n[nH]c(=O)[nH]2)[C@H]1c1ccc(F)cc1)c1cc(C(F)(F)F)cc(C(F)(F)F)c1 [ONC0004612, aprepitant mk0869]	34.22%
CC[C@]1(O)C[C@H]2CN(CCc3c([nH]c4ccccc34)[C@@](C(=O)OC)(c3cc4c(cc3OC)N(C)[C@H]3[C@@](O)(C(N)=O)[C@H](O)[C@]5(CC)C=CCN6CC[C@]43[C@@H]65)C2)C1 [ONC0000288, vindesine sulfate]	94.86%
O=C1O[C@@H](CO)[C@H](O)[C@@H](O)[C@@H]1O [ONC0003123, gluconolactone]	67.77%
CCS(=O)(=O)N(C)[C@@H]1c2cc(C#N)ccc2OC(C)(C)[C@H]1O.CCS(=O)(=O)N(C)[C@H]1c2cc(C#N)ccc2OC(C)(C)[C@@H]1O [ONC0001571, chromanol]	78.85%
C[C@]12CC[C@@H]3c4ccc(O)cc4CC[C@H]3[C@@H]1CC[C@@H]2O [ONC0000707, estradiol]	85.31%
C[C@@H](O)[C@H](N)C(=O)N1CCC[C@H]1C(=O)N1CCC[C@H]1C(=O)N[C@H](C(N)=O)[C@@H](C)O [ONC0002215, rapastinel trifluoroacetate] (H-TPPT-NH2)	53.54%
O=c1[nH]cnc2c([C@@H]3N[C@H](CO)[C@@H](O)[C@H]3O)c[nH]c12 [ONC0001813, forodesine hydrochloride]	95.12%
O=c1[nH]ccc2cc(OC3CCNCC3)ccc12 [ONC0001198, sar407899 hydrochloride]	94.6%
CCCCN(CCCC)CCC(O)c1cc2c(Cl)cc(Cl)cc2c2cc(C(F)(F)F)ccc12 (centres unmarked) [ONC0003518, halofantrinehcl]	46.17%
CC[C@@]1(C2O[C@@H](C3O[C@@](O)(CO)[C@H](C)C[C@@H]3C)C[C@@H]2C)CC[C@H]([C@]2(C)CC[C@]3(C[C@H](O)[C@@H](C)[C@@H]([C@@H](C)[C@@H](OC)[C@H](C)C(=O)O)O3)O2)O1 (stereo partly drawn) [ONC0004087, monensin sodium]	133.1%
CO[C@@H](C(=O)N1Cc2n[nH]c(NC(=O)c3ccc(N4CCN(C)CC4)cc3)c2C1)c1ccccc1 [ONC0004749, danusertib pha739358]	112.5%
COc1ccc2[nH]c(C(=O)c3ccccc3)cc2c1 [ONC0001898, d64131]	78.99%
COc1c2occc2cc2ccc(=O)oc12 [ONC0005318, methoxsalen]	102.8%
N#Cc1ccc(N2NC3=C(CCc4cc(C(=O)O)ccc43)[C@@H]2C2CCCC2)cc1Cl [ONC0002131, pf03882845]	78.15%
O=C(Nc1ccc(C(O)(C(F)(F)F)C(F)(F)F)cc1)c1ccc(C(F)(F)F)cc1 [ONC0000412, sr1078]	46.34%
COc1ccc(/C=C2\CCCN=C2c2cccnc2)c(OC)c1 [ONC0001889, gts21]	72.7%
CCOC(=O)N1CSCC1C(=O)O (stereo not drawn) [ONC0002766, 3ethyl thiazolidine34dicarboxylate]	97.19%
FCc1ccc(OCCOc2ccc(Cl)cc2Cl)c(Cl)n1 [ONC0000095, cym50260]	81.52%

SMILES	% viability
CCOC(=O)Nc1ccc(NCc2ccc(F)cc2)nc1N.O=C(O)/C=C\C(=O)O [ONC0001304, flupirtine maleate]	68.53%
Oc1c(Cl)cc(Cl)c2cccnc12 [ONC0002821, chloroxine]	92.76%
Cc1ccc2c(Br)cc(Br)c(OC(=O)c3ccccc3)c2n1 [Broxaldine]	3.407%
CCS(=O)(=O)N(C)[C@H]1c2cc(C#N)ccc2OC(C)(C)[C@@H]1O [ONC0002693, chromanol293b3r4s]	103.9%
Cc1cn([C@H]2O[C@@H](CO)[C@H](O)[C@@H]2F)c(=O)[nH]c1=O [ONC0004549, clevudine levovir]	61.35%
COc1cc2nc(N3CCCN(C)CC3)nc(NC3CCN(Cc4ccccc4)CC3)c2cc1OC [ONC0004534, bix 01294]	44.63%
COCCNC(=O)COc1ccc(OCCNC[C@H](O)COc2ccccc2)cc1 [ONC0001450, zd7114]	94.55%
Cc1ccc(C(C)C)c(OC=C2NCCN2)c1 [ONC0005561, tymazoline]	90.75%
O=C1Nc2c(ccc(Cl)c2Cl)C1=NO [ONC0002536, ns309]	65.12%
Cc1c(N)nc([C@H](CC(N)=O)NC[C@H](N)C(N)=O)nc1C(=O)N[C@H](C(=O)N[C@H](C)[C@@H](O)[C@H](C)C(=O)N[C@H](C(=O)NCCc1nc(-c2nc(C(=O)NCCCNCCCCN)cs2)cs1)[C@@H](C)O)[C@@H](O[C@@H]1O[C@@H](CO)[C@@H](O)[C@H](O)[C@@H]1O[C@@H]1O[C@H](CO)[C@@H](O)[C@H](OC(N)=O)[C@@H]1O)c1cnc[nH]1 [ONC0002990, bleomycetin]	3.217%
C=C(Nc1ccc(OCC)cc1)Nc1ccc(OCC)cc1 [ONC0005342, phenacaine]	118.6%
CC1=CC(=C(c2ccc(N)cc2)c2ccc(N)cc2)C=CC1=N [ONC0002809, basic fuchsin]	79.53%
CC(C)[C@H](N)C(=O)OCCOCn1cnc2c(=O)[nH]c(N)nc21 [ONC0004144, valacyclovir hydrochloride]	101.2%
O=C(Nc1cc(C(F)(F)F)cc(C(F)(F)F)c1)c1cc(Cl)ccc1O [IKK2 inhibitor V (IMD-0354), IMD-0354]	2.589%
c1ccc2c(c1)[I+]c1ccccc1-2 [ONC0002720, diphenyleneiodonium]	44.4%
N[C@H](Cc1c[nH]cn1)C(=O)O [ONC0001939, dhistidine]	75.44%
CCn1cc(-c2cccc(C(F)(F)F)c2)c2sc(C(=N)NC3CCS(=O)(=O)CC3)cc2c1=O [ONC0001085, ibrd9]	45.4%
CN(C)c1ccc(/C=C2\CCCN=C2c2cccnc2)cc1 [ONC0002266, dmabanabaseine]	49.52%
O=[N+]([O-])c1ccccc1S(=O)(=O)NC[C@H]1CC[C@H](CNCC2CCc3ccccc3C2)CC1 (stereo partly drawn) [ONC0000121, ntncb]	80.22%
